# Paper PMC5540273 (PLoS ONE, 2017)
# Test system: SRMS
# Settings: concentration: 1 μM, replicates: in singlicate; n = 1
# 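Also: KINOMEscan kinase panel screen.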
row,Compound,%Inh [%]
1,CN1CCC(n2cnc(-c3ccc(F)cc3)c2-c2ccnc(NC3CCNCC3)n2)CC1 [SB-229482],28
2,COc1cc2ncnc(Nc3ccc(OCc4ccccc4Br)c(Cl)c3)c2cc1OC.Cl [GI261590],0
3,CC(=O)Nc1n[nH]c2ncc(-c3ccccc3)cc12 [SB-548492],25
4,CNc1nccc(-c2c(-c3ccc(F)cc3)ncn2C2CCN(C)CC2)n1 [SB-222903],15
5,O=C(Nc1ccccc1F)NC1CCN(c2ccnc(Nc3ccc(F)cc3)n2)C1 (stereo not shown) [GSK1379722],0
6,O=C(NCCCN1CCCC1=O)c1cnc(NCc2cc(Cl)ccc2Cl)nc1NC1CCNCC1,0
7,O=c1cc(N2CCOCC2)nc2n(Cc3cccc(Cl)c3)ccn12 [GSK2296823],0
8,Nc1n[nH]c2nnc(-c3ccccc3)cc12 [SB-517389],0
9,O=C(Nc1n[nH]c2nc(-c3ccco3)c(Br)cc12)c1ccc(CN2CCCC2)cc1.O=C(O)[C@H](O)[C@@H](O)C(=O)O [SB-742352],0
10,Nc1nc(-c2cccnc2)c(-c2ccnc3ccccc23)s1 [GW684083],0
11,c1ccc(-c2ccc3c(-c4ccnc(Nc5ccc6c(c5)OCCO6)n4)cnn3n2)cc1 [GW818941],0
12,Nc1nc(-c2ccc3c(N)n[nH]c3c2)cc(N2CCC[C@@H](C(=O)Nc3ccccc3)C2)n1.O=C(O)C(F)(F)F.O=C(O)C(F)(F)F [GSK2288359],0
13,COC(=O)c1cccc(NC(=O)NCCNc2ccnc(Nc3ccc(F)cc3)n2)c1 [GSK1379883],0
14,COC(=O)c1c(-c2ccccc2)c2cc(Cl)ccc2c(=O)n1Cc1ccc(S(C)(=O)=O)cc1,0
15,FC(F)(F)c1ccc(-c2cc(-c3c[nH]nc3-c3ccccn3)ccn2)cc1 [GW599550],0
16,COc1ccc(NC(=O)c2ccc(-c3cc(-c4nnc(C)o4)ccc3C)cc2)cc1 [GW595885],0
17,Cl.Cl.c1ccc(-c2cc3ccncc3cc2OC2CCNCC2)cc1 [GSK1122999],0
18,CS(=O)(=O)CCNCc1nc(-c2ccc3ncnc(Nc4ccc(OCc5cccc(F)c5)c(Cl)c4)c3c2)cs1.Cl [GW583340],0

row,Compound,%Inh [%]
1,Cn1ccc2ncnc(Oc3ccc(NC(=O)Nc4cccnc4)c(Cl)c3)c21,0
2,Fc1cccc(COc2ccc(Nc3ncnc4sc(-c5ccc[nH]5)cc34)cc2Cl)c1 [GW707818],14
3,Cl.Cn1ccc(-c2cccc(Nc3ccnc4cc(-c5nccs5)ccc34)c2)n1 [GW525701],0
4,CS(=O)(=O)CCNCc1ccc(-c2ccc3ncnc(Nc4ccc(OCc5ccccc5)c(Cl)c4)c3c2)o1.Cl [GW574783],0
5,COc1ccc(Nc2nccc(N3CCC(NC(=O)Nc4ccc5c(c4)OCO5)C3)n2)cc1 (stereo not shown) [GSK1379745],0
6,Fc1cccc(COc2ccc(Nc3ncnc4nn5ccccc5c34)cc2Cl)c1 [GW689066],0
7,Cc1ccc(O)cc1Nc1cc(C(F)(F)F)nc2ccc(-c3ccncc3)cc12 [GW630823],0
8,Cl.Fc1ccccc1COc1ccc(Nc2ncnc3ccc(-c4nnc(C(F)(F)F)o4)cc23)cc1Cl [GW424170],0
9,Clc1ccc(-c2cc(-c3c[nH]nc3-c3ccccn3)ccn2)cc1 [GW681251],0
10,C[C@H]1CC[C@@H](C(=O)Nc2ccccc2)CN1c1cc(-c2ccc3c(N)n[nH]c3c2)nc(N)n1 [GSK2283293],19
11,Oc1ccc2ncnc(Nc3ccc(OCc4ccccc4)cc3)c2c1 [GI262866],0
12,N#Cc1ccc(Oc2ccc(Nc3ncnc4cc[nH]c34)cc2Cl)cc1,0
13,CC(C)(C)c1ccc(-n2cnc3c(N)ncnc32)cc1 [SKF-97263],14
14,Cc1ccc(C)c(NC(=O)NCCNc2ccnc(Nc3ccc(F)cc3)n2)c1 [GSK1379878],0
15,CCn1c(-c2ccncc2)nc2cnccc21 [SB-735216],16
16,COc1ccc(NC(=O)Nc2ccc(C)c(-c3ccc(C(=O)Nc4ccncc4)cc3)c2)cc1 [GSK1398475],0
17,Clc1cc(Nc2ncnc3cc[nH]c23)ccc1OCc1ccccn1,0

# Test system: SRPK1
# Settings: concentration: 1 μM, replicates: in singlicate; n = 1
row,Compound,%Inh [%]
1,CN1CCC(n2cnc(-c3ccc(F)cc3)c2-c2ccnc(NC3CCNCC3)n2)CC1 [SB-229482],0
2,COc1cc2ncnc(Nc3ccc(OCc4ccccc4Br)c(Cl)c3)c2cc1OC.Cl [GI261590],0
3,CC(=O)Nc1n[nH]c2ncc(-c3ccccc3)cc12 [SB-548492],25
4,CNc1nccc(-c2c(-c3ccc(F)cc3)ncn2C2CCN(C)CC2)n1 [SB-222903],0
5,O=C(Nc1ccccc1F)NC1CCN(c2ccnc(Nc3ccc(F)cc3)n2)C1 (stereo not shown) [GSK1379722],0
6,O=C(NCCCN1CCCC1=O)c1cnc(NCc2cc(Cl)ccc2Cl)nc1NC1CCNCC1,21
7,O=c1cc(N2CCOCC2)nc2n(Cc3cccc(Cl)c3)ccn12 [GSK2296823],16
8,Nc1n[nH]c2nnc(-c3ccccc3)cc12 [SB-517389],20
9,O=C(Nc1n[nH]c2nc(-c3ccco3)c(Br)cc12)c1ccc(CN2CCCC2)cc1.O=C(O)[C@H](O)[C@@H](O)C(=O)O [SB-742352],2
10,Nc1nc(-c2cccnc2)c(-c2ccnc3ccccc23)s1 [GW684083],3
11,c1ccc(-c2ccc3c(-c4ccnc(Nc5ccc6c(c5)OCCO6)n4)cnn3n2)cc1 [GW818941],48
12,Nc1nc(-c2ccc3c(N)n[nH]c3c2)cc(N2CCC[C@@H](C(=O)Nc3ccccc3)C2)n1.O=C(O)C(F)(F)F.O=C(O)C(F)(F)F [GSK2288359],34
13,COC(=O)c1cccc(NC(=O)NCCNc2ccnc(Nc3ccc(F)cc3)n2)c1 [GSK1379883],17
14,COC(=O)c1c(-c2ccccc2)c2cc(Cl)ccc2c(=O)n1Cc1ccc(S(C)(=O)=O)cc1,10
15,FC(F)(F)c1ccc(-c2cc(-c3c[nH]nc3-c3ccccn3)ccn2)cc1 [GW599550],24
16,COc1ccc(NC(=O)c2ccc(-c3cc(-c4nnc(C)o4)ccc3C)cc2)cc1 [GW595885],0
17,Cl.Cl.c1ccc(-c2cc3ccncc3cc2OC2CCNCC2)cc1 [GSK1122999],3
18,CS(=O)(=O)CCNCc1nc(-c2ccc3ncnc(Nc4ccc(OCc5cccc(F)c5)c(Cl)c4)c3c2)cs1.Cl [GW583340],2

row,Compound,%Inh [%]
1,Cn1ccc2ncnc(Oc3ccc(NC(=O)Nc4cccnc4)c(Cl)c3)c21,12
2,Fc1cccc(COc2ccc(Nc3ncnc4sc(-c5ccc[nH]5)cc34)cc2Cl)c1 [GW707818],19
3,Cl.Cn1ccc(-c2cccc(Nc3ccnc4cc(-c5nccs5)ccc34)c2)n1 [GW525701],0
4,CS(=O)(=O)CCNCc1ccc(-c2ccc3ncnc(Nc4ccc(OCc5ccccc5)c(Cl)c4)c3c2)o1.Cl [GW574783],0
5,COc1ccc(Nc2nccc(N3CCC(NC(=O)Nc4ccc5c(c4)OCO5)C3)n2)cc1 (stereo not shown) [GSK1379745],29
6,Fc1cccc(COc2ccc(Nc3ncnc4nn5ccccc5c34)cc2Cl)c1 [GW689066],2
7,Cc1ccc(O)cc1Nc1cc(C(F)(F)F)nc2ccc(-c3ccncc3)cc12 [GW630823],7
8,Cl.Fc1ccccc1COc1ccc(Nc2ncnc3ccc(-c4nnc(C(F)(F)F)o4)cc23)cc1Cl [GW424170],0
9,Clc1ccc(-c2cc(-c3c[nH]nc3-c3ccccn3)ccn2)cc1 [GW681251],0
10,C[C@H]1CC[C@@H](C(=O)Nc2ccccc2)CN1c1cc(-c2ccc3c(N)n[nH]c3c2)nc(N)n1 [GSK2283293],54
11,Oc1ccc2ncnc(Nc3ccc(OCc4ccccc4)cc3)c2c1 [GI262866],32
12,N#Cc1ccc(Oc2ccc(Nc3ncnc4cc[nH]c34)cc2Cl)cc1,0
13,CC(C)(C)c1ccc(-n2cnc3c(N)ncnc32)cc1 [SKF-97263],29
14,Cc1ccc(C)c(NC(=O)NCCNc2ccnc(Nc3ccc(F)cc3)n2)c1 [GSK1379878],0
15,CCn1c(-c2ccncc2)nc2cnccc21 [SB-735216],0
16,COc1ccc(NC(=O)Nc2ccc(C)c(-c3ccc(C(=O)Nc4ccncc4)cc3)c2)cc1 [GSK1398475],0
17,Clc1cc(Nc2ncnc3cc[nH]c23)ccc1OCc1ccccn1,0
